The results in this text go back to article PMC13423814.

In experiment [1] the target is Heterogeneous nuclear ribonucleoprotein A/B (UniProt Q99729).
The target of experiment [2] is Heterogeneous nuclear ribonucleoprotein A0 (UniProt Q13151).
For experiment [3], the target named is Heterogeneous nuclear ribonucleoprotein U (UniProt Q00839).
For experiment [4], the target named is Non-POU domain-containing octamer-binding protein (UniProt Q15233).
Experiment [5] has as its target Polypyrimidine tract-binding protein 1 (UniProt P26599).
A further experiment concerns the target Histone H4 (UniProt P62805).
The target in experiment [6] is Heterogeneous nuclear ribonucleoproteins C1/C2 (UniProt P07910).

“Heterogeneous nuclear ribonucleoproteins C1/C2, P07910”: the “listed as a hit” value in experiment [1], in experiment [2], in experiment [3], in experiment [4] and in experiment [5] was “yes” each time.
For the substance “SWI/SNF-related matrix-associated actin-dependent regulator of chromatin subfamily A member 2, P51531”, in the experiment with Histone H4, the “listed as a hit” value is on record as “yes”.
Consider “Heterogeneous nuclear ribonucleoprotein R, O43390”, for which, in experiment [6], the “listed as a hit” value is recorded as “yes”.
